Here are results for 32 compounds from the supplement of paper PMC10127200.

Structures can show the parent of a compound that is named as a salt.

The experiment concerns DU145. The experiment is described as follows: Euclidean distance of Cell Painting phenotypic profile (signed KS, 77 features) to DMSO centroid (dimensionless distance); 5 or 10 uM (library dependent); higher = stronger phenotypic change vs DMSO (phenoactivity). As to conditions: 48 h. The method, boiled down: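 Five cancer lines, together with a healthy fibroblast line, received library compounds for 48 h at a library-dependent 10 or 5 uM and 0.1% DMSO final. Harmony then derived 77 features from confocal 20X images (9 fields/well) of the stained cells, scoring each as a signed Kolmogorov-Smirnov statistic against same-plate vehicle wells. After plate-position correction, correlation weighting and replicate averaging at the top dose, phenoactivity was taken as each profile's Euclidean distance to the median vehicle profile.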
The compound `Cc1cc(Nc2nc(N[C@@H](C)c3ccc(F)cc3)c(C#N)cc2F)n[nH]1` came in with an Euclidean distance of 2.73.

`CC1(C)S[C@@H]2[C@H](NC(=O)[C@H](N)c3ccc(O)cc3)C(=O)N2[C@H]1C(=O)O` [Amoxicillin Sodium] displayed an Euclidean distance of 1.56.

In turn, `CONC(=O)Nc1ccc(-c2sc3c(c2CN(C)C)c(=O)n(-c2ccc(OC)nn2)c(=O)n3Cc2c(F)cccc2F)cc1` [Relugolix] displayed an Euclidean distance of 1.37.

`CCCCCCCCN=C(N)NC(N)=NCc1ccc(Cl)c(Cl)c1` [Olanexidine Hydrochloride semihydrate] had an Euclidean distance of 6.25.

Consider `N[C@@H](CC(=O)O)C(=O)O` [L-aspartic Acid], for which the Euclidean distance was 0.701.

`O=C(c1ccc(F)c(F)c1Nc1ccc(I)cc1F)N1CC(O)([C@@H]2CCCCN2)C1` [Cobimetinib (GDC-0973. RG7420)] had an Euclidean distance of 3.23.

Compound `CN(C)CCN1C(=O)c2cccc3cc(N)cc(c23)C1=O` [Amonafide] showed an Euclidean distance of 2.47.

`Nc1nc(NC2CC2)c2ncn([C@H]3C=C[C@@H](CO)C3)c2n1` [Abacavir sulfate] had an Euclidean distance of 1.39.

As for `CC(C)(C)NCC(O)c1ccc(O)c(CO)c1` (configuration not stated) [Salbutamol Sulfate], the Euclidean distance turned out to be 1.27.

In turn, `CCOc1cc(N)c([N+](=O)[O-])cc1C(=O)NC1CCN(CC2CC=CCC2)CC1` (configuration not stated) [Cinitapride Hydrogen Tartrate] showed an Euclidean distance of 1.38.

For `CN1CCC(=C2c3ccccc3CCc3cccnc32)CC1` [Azatadine dimaleate], the Euclidean distance stood at 0.544.

Take `O=C1c2ccc(Nc3ccc(F)cc3F)cc2CCc2ccc(OC[C@H](O)CO)cc21` [Skepinone-L]: the Euclidean distance worked out at 1.78.

In the case of `CCc1nc(C(N)=O)c(Nc2ccc(N3CCC(N4CCN(C)CC4)CC3)c(OC)c2)nc1NC1CCOCC1` [Gilteritinib (ASP2215)], the Euclidean distance is 3.49.

In turn, `O=C(O)c1cc(=O)c2ccccc2o1` [Chromocarb] yielded an Euclidean distance of 0.751.

`CCCCCCCCCCCCCCCCCCOCC(O)CO` (configuration not stated) [Batyl alcohol] gave an Euclidean distance of 0.705.

As to `CC(C)c1nc(CN(C)C(=O)N[C@H](C(=O)N[C@@H](Cc2ccccc2)C[C@H](O)[C@H](Cc2ccccc2)NC(=O)OCc2cncs2)C(C)C)cs1` [Ritonavir], the Euclidean distance came to 1.08.

For the compound `CSc1nc2cc(Cl)c(Oc3cccc(Cl)c3Cl)cc2[nH]1` [Triclabendazole], the Euclidean distance is 1.65.

Compound `CCNC(=O)[C@@H]1CCCN1C(=O)[C@H](CCCNC(=N)N)NC(=O)[C@H](CC(C)C)NC(=O)[C@@H](CC(C)C)NC(=O)[C@H](Cc1ccc(O)cc1)NC(=O)[C@H](CO)NC(=O)[C@H](Cc1c[nH]c2ccccc12)NC(=O)[C@H](Cc1c[nH]cn1)NC(=O)[C@@H]1CCC(=O)N1` [Leuprolide Acetate] came in with an Euclidean distance of 0.992.

Compound `CC(=O)Oc1ccc(C(c2ccc(OC(C)=O)cc2)c2ccccn2)cc1` [Bisacodyl] displayed an Euclidean distance of 0.531.

`O=C(CCc1ccc(O)cc1)c1c(O)cc(O)cc1O` [Phloretin] gave an Euclidean distance of 1.06.

For `CC1(C)S[C@@H]2[C@H](NC(=O)[C@H](N)c3ccccc3)C(=O)N2[C@H]1C(=O)O` [Ampicillin Trihydrate], the Euclidean distance is 0.921.

The compound `OC(CCN1CCCC1)(c1ccccc1)C1CCCCC1` (configuration not stated) [Procyclidine HCl] had an Euclidean distance of 0.562.

The compound `CCN1C(=O)NC(c2ccccc2)C1=O` (configuration not stated) [Ethotoin] showed an Euclidean distance of 0.615.

On to `NCCCCCNCC12CC3CC(CC(C3)C1)C2` [IEM 1754 dihydrobroMide], for which the Euclidean distance turned out to be 0.662.

On to `CCN(CC)CC(=O)Nc1c(C)cccc1C` [Lidocaine hydrochloride], for which the Euclidean distance was 0.919.

Regarding `O=C1c2c(O)cccc2Cc2cccc(O)c21` [Dithranol], the Euclidean distance came to 1.2.

The compound `Cc1ccc(/C(=C\CN2CCCC2)c2cccc(/C=C/C(=O)O)n2)cc1` [Acrivastine] gave an Euclidean distance of 1.03.

Regarding `C=C(C)[C@@H]1CC[C@]2(CO)CC[C@]3(C)[C@H](CC[C@@H]4[C@@]5(C)CC[C@H](O)C(C)(C)[C@@H]5CC[C@]43C)[C@@H]12` [Betulin], the Euclidean distance was found to be 1.07.

In the case of `COc1ccc2[nH]cc(CCNC(C)=O)c2c1` [Melatonin], the Euclidean distance stood at 0.808.

Compound `CO/N=C(\C(=O)N[C@@H]1C(=O)N2C(C(=O)OCOC(=O)C(C)(C)C)=C(/C=C\c3scnc3C)CS[C@H]12)c1csc(N)n1` [Cefditoren Pivoxil] registered an Euclidean distance of 1.67.

Take `N=C(N)c1ccc(N=NNc2ccc(C(=N)N)cc2)cc1` [Diminazene Aceturate]: the Euclidean distance came to 1.1.

The compound `CN[C@H](CC(C)C)C(=O)N[C@H]1C(=O)N[C@@H](CC(N)=O)C(=O)N[C@H]2C(=O)N[C@H]3C(=O)N[C@H](C(=O)N[C@H](C(=O)O)c4cc(O)cc(O)c4-c4cc3ccc4O)[C@H](O)c3ccc(c(Cl)c3)Oc3cc2cc(c3O[C@@H]2O[C@H](CO)[C@@H](O)[C@H](O)[C@H]2O[C@H]2C[C@](C)(N)[C@H](O)[C@H](C)O2)Oc2ccc(cc2Cl)[C@H]1O` [Vancomycin HCl] yielded an Euclidean distance of 0.862.
